Source: PubChem
The entries come from a sample that favours hits as a whole.
Cruzain noTriton: blocks cruzain activity in detergent-free assay. hit rate 2.3% among 200,000. Potency, µM, for inactives: max response, negative = inhibition, most hits filed as inhibitors. P25779. purified cruzain, Z-FR-AMC fluorescence, no detergent; active = well fitted curve in the direction sought with a large enough effect; inconclusive = small, poorly fitted or top-dose-only effect, or another doubt; inactive = no such curve, though single readings can be large; an effect the other way counts as inactive or inconclusive;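 note: potency is the fitted concentration of half-maximal effect; plate controls were enzyme without inhibitor for no effect and buffer without enzyme for full effect; nearly all actives have a fitted effect of over 40% in size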
Target sequence (P25779 123-467 limits assumed): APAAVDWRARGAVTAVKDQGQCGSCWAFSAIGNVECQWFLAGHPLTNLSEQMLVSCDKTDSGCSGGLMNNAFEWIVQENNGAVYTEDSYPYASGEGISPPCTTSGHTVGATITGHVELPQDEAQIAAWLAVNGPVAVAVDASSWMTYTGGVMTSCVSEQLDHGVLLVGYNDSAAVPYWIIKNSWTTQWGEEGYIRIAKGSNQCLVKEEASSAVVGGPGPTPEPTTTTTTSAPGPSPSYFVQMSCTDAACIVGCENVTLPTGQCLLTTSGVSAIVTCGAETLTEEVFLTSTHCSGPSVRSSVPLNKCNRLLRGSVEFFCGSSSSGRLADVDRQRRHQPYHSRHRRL
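Detergent-free condition (0.00005% Triton X-100) in acetate buffer pH 5.5 with DTT. 1.5 nM enzyme and compound were pre-mixed 15 min, then 2 uM Z-FR-AMC substrate added; reaction progress from fluorescence change between first and third reads (60 s).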
NS1 function inh: influenza NS1 inhibition; hit rate 0.4% among 270,000; Potency, µM (titrated, usually from 46.1 µM), inactives show top-dose activity, positive = more growth; note: potency is the fitted concentration of half-maximal effect; actives are rising curves; nearly all actives have a fitted effect of over 50% in size
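OD600 was taken as the measure of yeast growth restored by compound in an NS1-expressing S. cerevisiae strain. Cells had been washed out of glucose medium and diluted 1:100 into galactose -URA medium, pH 6.0.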
Cruzain inh Det: cruzain (T. cruzi) inhibition with detergent | AID 1478 | hit rate 0.43% among 200,000 | purified cruzain, Z-FR-AMC fluorescence, 0.01% Triton | P25779 | Potency, µM, for the others: max response, negative = inhibition, most hits filed as inhibitors; active = well fitted curve in the direction sought with a large enough effect; inconclusive = small, poorly fitted or top-dose-only effect, or another doubt; inactive = no such curve, though single readings can be large; an effect the other way counts as inactive or inconclusive;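 note: potency is the fitted concentration of half-maximal effect; plate controls were neutral wells for no effect and buffer without enzyme for full effect; nearly all actives have a fitted effect of over 40% in size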
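Detergent-containing arm of a paired screen for aggregation-based inhibition: 0.01% Triton X-100 present. Cruzain at 1.5 nM cleaved 2 uM Z-FR-AMC at pH 5.5 with 5 mM DTT; AMC fluorescence gain over 60 s measured activity.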
Flu NS1 inh: validation of influenza NS1 protein function inhibitors. shares compounds with NS1 function inh. influenza NS1 function cell assay, 15-point titration. activity change, negative = inhibition, % at 32.9 µM. 1,400 tested, under 10 active. AID 492980; note: 0% is about no effect
PR8 titer: reduces influenza A/PR/8/34 replication in MDCK cells. AID 504647. MDCK infected influenza A/PR/8/34, virus titer TCID50; stronger effect = lower value. shares compounds with NS1 function inh. virus titer (log TCID50), log10 TCID50 at 5 µM. hit rate 30% among 95; call rule not given here
Starred values were filed as active, the others as inactive; ? = inconclusive; / = no result given; ! = not confirmed by another sample. Unless noted, calls come from the whole dose curve.

SMILES | Cruzain noTriton | NS1 function inh | Cruzain inh Det | Flu NS1 inh | others
CCC1(CC)NC(=O)N(CC(=O)OCn2nnc3ccccc3c2=O)C1=O | 3% | 7.1µM* | -2% | 3
CCOC(=O)C1=C([Si](C)(C)C)c2ccccc2N(S(=O)(=O)C(F)(F)F)C1C(=O)OCC (stereo not given) | 18% | / | -1% | /
O=C(O)c1cccc(NC(=O)c2cccc(S(=O)(=O)N3CCCCC3)c2)c1 | 2% | ? | -3% | /
CC1CC2(C)Oc3ccccc3C3OCC1(COC(=O)Nc1ccccc1)C(C)C32 (stereo not given) | -4% | / | 3% | /
Cc1ccc2nc(NC(=O)CSc3cc(C)[nH]c(=O)n3)sc2c1 | 3% | / | -6% | /
CC(=O)c1cccc(NS(=O)(=O)c2ccc(N/C=C/C(=O)c3ccc(F)cc3)cc2)c1 | ? | ? | -8% | -20
COc1ccc(-c2cc(C#N)nc(Cl)n2)cc1 | / | -50% | / | /
CCOc1ccc(NC(=O)c2c(NC(=O)CNCCN3CCOCC3)sc3c2CCC3)cc1 | / | 2.8µM* | / | -18
CC(=O)Nc1ccc2c(c1)nc1n2CCSC1 | -3% | 2% | 2% | /
COc1ccc2c(c1)sc1ncc(C(=O)NCc3cccc(Cl)c3)c(=O)n12 | 1% | / | 1% | /
Oc1cccc(/C=N/Nc2cccc3cccnc23)c1 | / | 1% | / | /
CN1C(C(=O)c2ccccc2)=C(N)c2ccccc2S1(=O)=O | / | -36% | / | /
Cc1nc2ncnn2c(C)c1CCC(=O)NCc1ccccc1 | 3% | 11% | 0% | /
COc1cc(C2C3C(=O)N(Cc4ccccc4)C(=O)C3ON2c2ccccc2)cc(OC)c1OC (stereo not given) | ? | 11µM* | -2% | ?
Cn1cc([N+](=O)[O-])c(C(=O)n2cccn2)n1 | / | ? | / | 0
CN(C)CCCc1c2ccccc2nc2ccc(Cl)cc12 | 3% | -10% | -2% | /
CCN1C(=O)C(Cc2nc3ccccc3c(=O)n2-c2ccccc2)c2cc(Br)ccc21 (stereo not given) | ? | / | -4% | /
O=S1(=O)N=C(Nc2ccc(N3CCOCC3)cc2)c2ccccc21 | -19% | 2% | -4% | /
O=C1C2=C(Nc3cc([N+](=O)[O-])ccc3N2)O[C@@H]1c1ccc([C@H]2OC3=C(Nc4ccc([N+](=O)[O-])cc4N3)C2=O)cc1 | -4% | 8% | -3% | /
Cc1oc2ccc(O)c(CN3CCOCC3)c2c1C(=O)Nc1ccc(C(C)C)cc1 | -9% | / | -7% | /
O=C(Nc1nnc2n1CCS2)c1cc(C(F)(F)F)cc(C(F)(F)F)c1 | -4% | / | -1% | /
COc1cccc([C@@H]2Oc3ccc(Br)cc3C(=O)[C@H]2OC(=O)NS(=O)(=O)c2ccc(C)cc2)c1 | -11% | / | 1% | /
CCC(C)NC(=O)c1cc(CC(C)C)on1 (stereo not given) | -12% | ? | 0% | -17
Cc1cc(C)c(S(C)(=O)=O)c(Oc2ccccc2C)n1 | 3% | 1µM* | 5% | -5
Cc1cc2oc(=O)cc(CSc3nnc(C)n3N)c2cc1C(C)C | -10% | 5% | -14% | /
SMILES | Cruzain noTriton | NS1 function inh | Cruzain inh Det | Flu NS1 inh | others
O=S(=O)(c1ccc(Br)cc1)c1nnn2c1nc(Nc1cccc(C(F)(F)F)c1)c1sccc12 | 10% | / | 0% | /
Cc1cccc(CNC(=O)Cc2csc3ccccc23)c1 | -28% | / | -1% | /
CC(=O)/C(=C\c1ccccc1)CC(=O)O | -5% | / | 0% | /
Cc1cc(O)c(C(C)C)cc1CN1CCCCC1 | -5% | 0% | 2% | /
COCCN1CCn2c(nc3cc(NC(C)=O)ccc32)C1 | / | 9% | / | /
CS(=O)(=O)c1ccc2nc(NC(=O)c3ccc(NS(=O)(=O)c4ccc(F)c(F)c4)cc3)sc2c1 | / | 3% | / | /
COc1ccc(OC)c(S(=O)(=O)N2CCCC2C(=O)N2CCc3ccccc3C2)c1 (stereo not given) | / | ? | / | ?
COC(=O)c1ccc(C(/C=C/[C@@H](C)C(=O)NCCc2c[nH]c3ccccc23)NC(=O)OCc2ccccc2)cc1 (stereo not given in full) | -4% | / | -8% | /
CCC(C)NC(=O)c1cccc(OCc2c(C)noc2C)c1 (stereo not given) | / | -9% | / | /
CC1CCN(c2ccc(NC(=S)NC(=O)c3ccc(-c4cccc([N+](=O)[O-])c4)o3)cc2)CC1 | ? | -3% | 0% | /
Cc1nn(-c2ccccc2)c2sc(-c3n[nH]c(=S)o3)cc12 | 6% | 2.5µM* | -16% | ?
CS(=O)(=O)N1CCc2cc(-c3csc(NC(=O)Cc4ccccc4)n3)ccc21 | ? | 10µM* | -1% | 4
CC(C)NS(=O)(=O)c1ccc(OCC(=O)Nc2cccc(F)c2)cc1 | / | ? | / | 18
O=C(Nc1nc(-c2ccccc2)c(-c2ccccc2)s1)c1ccc(S(=O)(=O)N2CCCC2)cc1 | ? | 7% | 6% | /
CCCC1=[N+](CC)CCn2c(C)ccc21 | -3% | 4% | -6% | /
O=S(=O)(N/N=C/c1ccc2c(c1)OCCO2)c1ccccc1 | 1% | ? | -5% | 3
CC(C)[C@@H](CC(=O)N[C@@H]1CCCC[C@H]1C(=O)N[C@H](CC(=O)N[C@@H](CCC(=O)O)CC(=O)O)Cc1ccccc1)NC(=O)C[C@H](Cc1ccccc1)NC(=O)[C@@H]1CNCC[C@H]1N | 2% | / | -4% | /
Cc1sc(NC(=O)CN2CCCC2)nc1-c1ccc2c(c1)CCN2C(=O)c1cccc(F)c1 | / | 23% | / | /
Cc1cc(NC(=O)CCN2C(=O)C3C4CCC(C4)C3C2=O)c(C)cc1Br (stereo not given) | 1% | -6% | 0% | /
Cc1ccc(O)c(/C=N/NC(=O)c2[nH]ncc2Br)c1 | 4% | 3% | -6% | /
Cc1ccc(S(=O)(=O)N2CCC(C(=O)Nc3ccccc3N3CCCCC3)CC2)cc1 | -22% | 5µM* | 2% | 4
COc1ccc(-c2csc(NC(=O)c3ccc(S(=O)(=O)N4CCc5ccccc5C4)cc3)n2)c(OC)c1 | 4µM* | 13µM* | -2% | -16
N/N=c1\sc2ccccc2n1-c1ccccc1 | 16µM* | 11µM* | -3% | 25 | PR8 titer=8
CC(C)(C)C1CCc2onc(C(=O)Nc3sc4c(c3C(N)=O)CCCC4)c2C1 (stereo not given) | -4% | / | -7% | /
COc1cccc(C2CC(c3ccc(Cl)cc3)Nc3nc(N)nn32)c1 (stereo not given) | 16% | 7.1µM* | -7% | -11
SMILES | Cruzain noTriton | NS1 function inh | Cruzain inh Det | Flu NS1 inh | others
CC(=O)N1CCC2(CC1)CN(C(c1ccccc1)c1ccccc1)C2 | -6% | / | -1% | /
Cc1cc2cc(CNC(=O)c3cccc([N+](=O)[O-])c3)ccc2n1C | ? | 20% | -3% | /
CC1CC(C)CN(c2ccc(C(=O)NCc3ccc4c(c3)OCO4)cc2[N+](=O)[O-])C1 (stereo not given) | -2% | 10µM* | -8% | -17
COc1cccc(-n2c(SCc3cc(=O)oc4cc(O)c(O)cc34)nc3ccccc3c2=O)c1 | 25µM* | ? | -15% | -15
Cc1[nH]c2ccccc2c1C(O)CN1CCN(c2cccc(C(F)(F)F)c2)CC1 (stereo not given) | 8% | ? | -9% | ?
COC(=O)c1ccc(N2NC(=O)/C(=C/c3cc(OC)c(O)c(OC)c3)C2=O)cc1 | / | 3.5µM* | / | 0
CCCCC(=O)Nc1ccc2c(c1)nc1n2CCSC1 | -15% | 8.9µM* | 3% | -12
